This passage reports Potency, outcome and max activation results from PubChem BioAssay (Tox21).

A number with no mark means an inactive call. Inconclusive results are not listed. Active and inactive are the calls of the source. Unless noted, calls follow the shape of the dose curve; as a rule, active = well fitted curve in the direction sought with a large enough effect in the repeat runs; inconclusive = weak or mixed curves; inactive = no such curve, though single readings can be large; an effect the other way counts as inactive or inconclusive.

The target in test [1] is Progesterone receptor (Homo sapiens) (UniProt P06401). Description: qHTS assay to identify small molecule antagonists of the progesterone receptor (PR) signaling pathway (AID 1346795; active = well fitted inhibition curve with a large enough effect in the signal ratio in the repeat runs, not every such curve was filed as active; the % refers to the signal ratio; also: % is scaled to controls: 0 for no effect and ±100 for the full control effect). In outline:
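Screening used a GripTite HEK293T line with PR-responsive UAS-beta-lactamase. Cells were challenged with compound in the presence of 1 nM R5020 final for 16 hr at 37C; B/G FRET substrate, 2 hr room temperature, fluorescence.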
In general terms: qHTS replaces the single test concentration by a dilution series.

A short description of test [2]: qHTS assay to identify small molecule antagonists of the progesterone receptor (PR) signaling pathway - cell viability counter screen (AID 1346798). Also: nearly all actives have a fitted effect of over 50% in size. Also: potency is read from the fitted curve at half-maximal effect. The procedure, abridged:
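Measures cytotoxicity in parallel with the PR antagonist reporter read: HEK293T PR-UAS-bla cells get compound and R5020 for 16 hr, and remaining viable cells are quantified by CellTiter-Glo luminescence.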

A short description of test [3]: qHTS assay to identify small molecule agonists of the progesterone receptor (PR) signaling pathway - cell viability counter screen (AID 1346799; calls by dose curve; also: % is scaled to controls: 0 for no effect and ±100 for the full control effect; nearly all actives have a fitted effect of over 45% in size). The procedure, abridged:
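Using the same plates as the PR reporter screen, HEK293T PR-UAS-bla cells received compounds for 16 hr at 37C and were then lysed with CellTiter-Glo; luminescence was read 30 min later at room temperature.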

Test [4] in a line: qHTS assay to identify small molecule antagonists of the TGF-beta/Smad signaling pathway - cell viability counter screen (AID 1346824). Also: nearly all actives have a fitted effect of over 50% in size. Also: potency is read from the fitted curve at half-maximal effect. The procedure, abridged: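 SBE-bla HEK 293T cells were plated overnight at 37 C, then given compounds in DMSO plus TGF-beta1 (added as 0.25 ng/mL solution) for 5 hr. After the bla read, CellTiter-Glo was added to the same wells and luminescence read after 30 min at room temperature.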

Test [5] in a line: qHTS assay to identify small molecule agonists of the TGF-beta/Smad signaling pathway - cell viability counter screen (AID 1346829). Also: top concentration of the series differs between compounds; % is scaled to controls: 0 for no effect and ±100 for the full control effect; nearly all actives have a fitted effect of over 45% in size. In outline: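 Same-well cytotoxicity: CellTiter-Glo added after the 2 hr room-temperature beta-lactamase substrate step, luminescence measured 30 min later; cells had 5 hr of compound at 37 C.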
Test [6] can be described thus: Human pregnane X receptor (PXR) small molecule agonists, qHTS cell viability counter screen (AID 1346977). Also: nearly all actives have a fitted effect of over 50% in size. Also: potency is read from the fitted curve at half-maximal effect. The procedure, abridged:
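After a 5hr pre-incubation, PXR-Luc HepG2 cells received compounds plus positive control in DMSO and were kept 24hr at 37C. Cell viability was quantified by fluorescence from CellTiter-Fluor added for the final hour.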

Test [7] is described as follows: Caspase-3/7 induction in HepG2 cells by small molecules, qHTS assay (AID 1346978). Also: % is scaled to controls: 0 for no effect and ±100 for the full control effect; nearly all actives have a fitted effect of over 15% in size. The procedure, abridged:
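Wild-type HepG2 cells (2,000/well) were settled 5 h at 37 C, 5% CO2, then exposed to compounds in DMSO for 17 h. Caspase-3/7 activity was read by luminescence 30 min after adding Caspase-Glo 3/7 reagent at room temperature.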

Test [8] in a line: Caspase-3/7 induction in CHO-K1 cells by small molecules, qHTS cell viability counter screen (AID 1346979). Also: nearly all actives have a fitted effect of over 35% in size. Also: potency is read from the fitted curve at half-maximal effect. In outline:
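Multiplexed with Caspase-Glo 3/7 in CHO-K1 cells, this counter screen added CellTiter-Fluor after 16hr of compound exposure and recorded fluorescence 1hr later.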

Test [9] can be described thus: Caspase-3/7 induction in CHO-K1 cells by small molecules, qHTS assay (AID 1346980). Also: % is scaled to controls: 0 for no effect and ±100 for the full control effect; nearly all actives have a fitted effect of over 15% in size. In outline: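 Wild-type cells were seeded at 1,500 per well and settled 5 hr at 37 C, 5% CO2, then exposed to DMSO-dissolved compounds for 17 hr. Caspase-Glo 3/7 reagent was added, and luminescence was read after 30min at room temperature.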
Test [10] is described as follows: Caspase-3/7 induction in HepG2 cells by small molecules, qHTS cell viability counter screen (AID 1346981). Also: nearly all actives have a fitted effect of over 30% in size. Also: potency is read from the fitted curve at half-maximal effect. In outline:
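Wild-type HepG2 cells (2,000/well) were allowed to settle for 5 hr at 37 C, 5% CO2, then dosed with compounds in DMSO by pin transfer. After 16 hr at 37 C, CellTiter-Fluor was added and fluorescence read 1 hr later.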

The target of test [11] is Nuclear receptor subfamily 1 group I member 2 (Homo sapiens) (UniProt O75469). Description: Human pregnane X receptor (PXR) small molecule agonists, qHTS assay (AID 1346982). Also: nearly all actives have a fitted effect of over 35% in size. Also: potency is read from the fitted curve at half-maximal effect. The procedure, abridged: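 PXR-Luc HepG2 cells (CYP3A4 promoter-driven luciferase) were seeded in medium with 5% charcoal-stripped FBS, left 5 hr at 37 C, then exposed to compounds in DMSO for 24 hr. Luminescence was read after ONE-Glo addition.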

For test [12], the target named is Acetylcholinesterase (Homo sapiens) (UniProt P22303). The test is described as follows: Acetylcholinesterase (AChE) small molecule antagonists: colormetric cell-based qHTS assay (AID 1347395; calls by dose curve; also: % is scaled to controls: 0 for no effect and ±100 for the full control effect; nearly all actives have a fitted effect of over 30% in size). The procedure, abridged: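 In this cell-based qHTS, attached SH-SY5Y cells were treated with test chemicals for 30 min, after which acetylthiocholine hydrolysis was followed by DTNB colour development over 90 min at 37 C.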

Test [13] has the same target. Description: Acetylcholinesterase (AChE) small molecule antagonists: enzyme-based qHTS assay (AID 1347397; calls by dose curve; also: % is scaled to controls: 0 for no effect and ±100 for the full control effect; nearly all actives have a fitted effect of over 55% in size). Conditions: Potency: AChE enzyme activity inhibition. The procedure, abridged: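 Recombinant human AChE, dispensed at 50 mU/mL, was preincubated with Tox21 10K compounds or DMSO vehicle for 30 min at room temperature. DTNB plus acetylthiocholine was then added, and thiocholine was measured colorimetrically after a further 10 min.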

Test [14] concerns the target Progesterone receptor (Homo sapiens) (UniProt P06401). The test is described as follows: qHTS assay to identify small molecule agonists of the progesterone receptor (PR) signaling pathway (AID 1346784; calls by dose curve; also: % is scaled to controls: 0 for no effect and ±100 for the full control effect; nearly all actives have a fitted effect of over 30% in size). In outline: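 Seed PR-UAS-bla HEK 293T cells (2% charcoal-stripped FBS), incubate 6 hr at 37C; add compounds in DMSO, 16 hr at 37C; add LiveBLAzer B/G substrate, 2 hr RT; read fluorescence intensity.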

The nature of test [15]: qHTS assay to identify small molecule agonists of the TGF-beta/Smad signaling pathway (AID 1346859; active = well fitted activation curve with a large enough effect in the signal ratio in the repeat runs, not every such curve was filed as active; the % refers to the signal ratio; also: series mostly up to about 77 µM; % is scaled to controls: 0 for no effect and ±100 for the full control effect). In outline:
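Beta-lactamase reporter activity downstream of Smad binding elements was measured in stably transfected HEK 293T cells; compounds were incubated for 5 hr, substrate for 2 hr at room temperature.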

Test [16] deals with Thyrotropin-releasing hormone receptor (Homo sapiens) (UniProt P34981). Description: qHTS assay to identify small molecule antagonists of the thyrotropin-releasing hormone receptor (TRHR) signaling pathway (AID 1346877; active = well fitted inhibition curve with a large enough effect in the repeat runs, not every such curve was filed as active; also: series mostly up to about 51 µM; % is scaled to controls: 0 for no effect and ±100 for the full control effect). In outline:
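TRHR-expressing HEK293 cells were seeded, cultured 18 h at 37 °C, then loaded with calcium dye for 2 h. Compounds were pre-incubated 5 min at room temperature before 1 nM TRH (final) was added, and kinetic fluorescence was recorded for 3 min.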

The target is the same in test [17]. Description: qHTS assay to identify small molecule agonists of the thyrotropin-releasing hormone receptor (TRHR) signaling pathway (AID 1346891; calls by dose curve; also: series mostly up to about 58 µM; % is scaled to controls: 0 for no effect and ±100 for the full control effect). The procedure, abridged:
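Overnight-plated (18 h, 37 °C, 5% CO2) TRHR-Hek293 cells; 2 h calcium dye at 37 °C; compound in DMSO; 3-min kinetic fluorescence read.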

The target in test [18] is Nuclear receptor subfamily 1 group I member 2 (Rattus norvegicus) (UniProt Q9R1A7). The test is described as follows: Rat pregnane X receptor (rPXR) activation by small molecules, qHTS assay (AID 1346983). Also: % is scaled to controls: 0 for no effect and ±100 for the full control effect; nearly all actives have a fitted effect of over 20% in size. Conditions: rPXR luciferase reporter cells, One-Glo luminescence, 24 h; max activation: hits give high values. The procedure, abridged: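 Cell-based rPXR luciferase reporter assay, 2,000 cells per well, rested 5hr at 37 C before compound addition in DMSO, then 24 hr at 37 C. One-Glo reagent was added and luminescence read after 30 min at room temperature.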

In test [19] the target is Nuclear receptor subfamily 1 group I member 2 (Homo sapiens) (UniProt O75469). The test is described as follows: CYP3A4 induction through human pregnane X receptor (PXR) by small molecules, qHTS assay (AID 1346984). Also: % is scaled to controls: 0 for no effect and ±100 for the full control effect; nearly all actives have a fitted effect of over 40% in size. The procedure, abridged:
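DPX-2 cells (HepG2 co-transfected with PXR and CYP3A4 promoter-luciferase) treated with compounds 24 h at 37C; luciferin-IPA CYP3A4 substrate 3uM final added for 3 h, then One-Glo; luminescence read. qHTS format.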

Test [20] has the same target. Description: Human pregnane X receptor (PXR) activation by small molecules, qHTS assay (AID 1346985). Also: potency is read from the fitted curve at half-maximal effect; nearly all actives have a fitted effect of over 40% in size. The procedure, abridged: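 DPX-2 cells (HepG2 co-transfected with a PXR response element and a CYP3A4-promoter luciferase construct) were seeded at 2,000 per well, rested 5 hr at 37C, then exposed to DMSO-dissolved compounds for 24 hr. Activation was read as luciferase luminescence.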

Sequence of Nuclear receptor subfamily 1 group I member 2 (Homo sapiens) (O75469 whole entry, looked up): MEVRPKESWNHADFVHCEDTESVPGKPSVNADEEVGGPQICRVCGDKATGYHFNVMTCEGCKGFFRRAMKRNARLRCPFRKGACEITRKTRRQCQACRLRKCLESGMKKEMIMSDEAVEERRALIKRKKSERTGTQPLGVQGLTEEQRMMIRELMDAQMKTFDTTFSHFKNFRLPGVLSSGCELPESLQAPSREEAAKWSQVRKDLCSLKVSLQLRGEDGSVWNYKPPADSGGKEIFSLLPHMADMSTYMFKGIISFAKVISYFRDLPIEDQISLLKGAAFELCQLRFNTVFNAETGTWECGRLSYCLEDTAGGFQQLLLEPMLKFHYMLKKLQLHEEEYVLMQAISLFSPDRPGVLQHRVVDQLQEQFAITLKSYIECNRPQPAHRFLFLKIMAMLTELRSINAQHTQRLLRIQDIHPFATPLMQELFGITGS
Sequence of Progesterone receptor (Homo sapiens) (P06401 whole entry, looked up): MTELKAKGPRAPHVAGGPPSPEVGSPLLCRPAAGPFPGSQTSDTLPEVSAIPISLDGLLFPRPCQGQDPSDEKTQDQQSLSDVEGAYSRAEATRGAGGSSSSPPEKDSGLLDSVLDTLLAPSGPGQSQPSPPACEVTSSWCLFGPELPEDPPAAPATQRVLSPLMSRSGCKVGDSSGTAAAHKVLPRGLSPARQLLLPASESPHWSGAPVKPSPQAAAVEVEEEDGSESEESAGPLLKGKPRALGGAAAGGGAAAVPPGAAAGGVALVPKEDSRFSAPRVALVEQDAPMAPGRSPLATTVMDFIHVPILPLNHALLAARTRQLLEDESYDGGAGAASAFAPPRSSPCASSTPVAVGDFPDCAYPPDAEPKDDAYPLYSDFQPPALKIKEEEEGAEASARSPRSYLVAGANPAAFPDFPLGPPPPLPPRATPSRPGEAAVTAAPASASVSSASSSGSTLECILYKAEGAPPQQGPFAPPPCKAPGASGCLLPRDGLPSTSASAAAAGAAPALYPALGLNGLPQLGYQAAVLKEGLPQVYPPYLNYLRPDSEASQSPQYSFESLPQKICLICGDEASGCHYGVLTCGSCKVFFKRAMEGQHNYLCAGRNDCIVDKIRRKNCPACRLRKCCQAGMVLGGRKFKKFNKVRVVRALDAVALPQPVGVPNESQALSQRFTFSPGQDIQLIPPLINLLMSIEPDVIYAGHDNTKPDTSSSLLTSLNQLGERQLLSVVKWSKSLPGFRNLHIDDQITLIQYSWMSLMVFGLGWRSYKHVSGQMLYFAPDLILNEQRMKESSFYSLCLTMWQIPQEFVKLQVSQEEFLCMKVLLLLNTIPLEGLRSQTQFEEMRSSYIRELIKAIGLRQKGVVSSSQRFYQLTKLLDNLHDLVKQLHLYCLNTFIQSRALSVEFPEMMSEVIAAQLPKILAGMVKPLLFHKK
Sequence of Acetylcholinesterase (Homo sapiens) (P22303 whole entry, looked up): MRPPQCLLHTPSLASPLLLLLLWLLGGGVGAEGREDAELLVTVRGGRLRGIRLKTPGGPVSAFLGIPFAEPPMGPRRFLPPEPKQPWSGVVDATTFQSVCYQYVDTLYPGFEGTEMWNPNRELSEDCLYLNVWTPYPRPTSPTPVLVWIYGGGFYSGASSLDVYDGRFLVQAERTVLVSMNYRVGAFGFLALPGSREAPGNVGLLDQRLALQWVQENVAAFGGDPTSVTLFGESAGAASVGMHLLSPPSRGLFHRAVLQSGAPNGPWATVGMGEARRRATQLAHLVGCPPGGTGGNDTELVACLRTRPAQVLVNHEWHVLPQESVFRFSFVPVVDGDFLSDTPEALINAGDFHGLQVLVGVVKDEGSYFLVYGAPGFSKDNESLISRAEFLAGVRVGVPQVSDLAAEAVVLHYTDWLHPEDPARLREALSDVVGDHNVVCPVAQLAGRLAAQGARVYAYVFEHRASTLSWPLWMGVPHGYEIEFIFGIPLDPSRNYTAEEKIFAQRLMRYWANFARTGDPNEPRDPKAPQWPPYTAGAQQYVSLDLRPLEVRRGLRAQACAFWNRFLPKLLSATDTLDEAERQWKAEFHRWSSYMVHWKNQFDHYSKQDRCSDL
Sequence of Thyrotropin-releasing hormone receptor (Homo sapiens) (P34981 whole entry, looked up): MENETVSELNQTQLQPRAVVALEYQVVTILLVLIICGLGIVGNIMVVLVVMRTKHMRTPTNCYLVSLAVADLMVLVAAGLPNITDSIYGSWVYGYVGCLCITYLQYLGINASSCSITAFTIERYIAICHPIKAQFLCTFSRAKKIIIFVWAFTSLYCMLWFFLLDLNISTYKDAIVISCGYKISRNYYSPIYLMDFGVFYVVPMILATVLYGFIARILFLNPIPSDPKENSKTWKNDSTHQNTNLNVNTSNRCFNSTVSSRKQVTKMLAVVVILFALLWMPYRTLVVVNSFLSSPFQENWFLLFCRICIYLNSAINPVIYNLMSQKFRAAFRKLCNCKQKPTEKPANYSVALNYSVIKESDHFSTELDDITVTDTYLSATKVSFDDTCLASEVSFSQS
Sequence of Nuclear receptor subfamily 1 group I member 2 (Rattus norvegicus) (Q9R1A7 whole entry, looked up): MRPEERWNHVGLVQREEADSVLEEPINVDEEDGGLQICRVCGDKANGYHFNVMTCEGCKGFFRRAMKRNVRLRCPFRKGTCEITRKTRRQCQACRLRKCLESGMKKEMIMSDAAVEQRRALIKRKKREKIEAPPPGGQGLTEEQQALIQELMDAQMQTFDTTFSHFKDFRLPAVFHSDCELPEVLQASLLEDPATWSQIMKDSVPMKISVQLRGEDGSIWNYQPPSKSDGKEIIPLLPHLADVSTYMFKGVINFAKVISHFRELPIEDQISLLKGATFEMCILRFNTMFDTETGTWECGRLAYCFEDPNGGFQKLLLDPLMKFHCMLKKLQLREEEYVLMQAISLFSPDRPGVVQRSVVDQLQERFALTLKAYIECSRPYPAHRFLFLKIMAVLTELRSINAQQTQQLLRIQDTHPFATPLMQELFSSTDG

`Cc1nnc2n1-c1sc(CCC(=O)N3CCOCC3)cc1C(c1ccccc1Cl)=NC2`: the Potency result in [1], in test [2], in [3], in test [4], in test [6] and in test [7] was “inactive” in each case. In addition, the Potency result in test [8], in [9], in test [10], in [11], in test [12] and in test [13] was “inactive” each time. Further, the compound was classed as inactive in test [5].
As to `C[C@H]1CCC[C@H](O)CCCCCc2cc(O)cc(O)c2C(=O)O1`, the Potency entry in test [14], in test [4], in [7], in test [9], in test [19] and in [12] was “inactive” in each case. In addition, the Potency entry in test [13] is “inactive”. Further, the call in [15], in test [16] and in test [17] was inactive. Besides, the Potency in test [6] was 48.9 µM (active); in [8] it was 61.6 µM (active); in [10], 54.9 µM (active); in [11] it was 7.75 µM (active); in [20], 12.6 µM (active). The max activation in [18] is -2.62%.
Consider `CC(CCc1ccccc1)NC(C)C(O)c1ccc(O)cc1` (configuration not stated), for which the Potency entry in [14], in [2], in test [7], in [8], in test [9] and in test [10] was “inactive” throughout. For the same compound, the Potency result in [11], in test [12] and in test [13] was “inactive” throughout. The result in test [5] and in [15] was inactive.
In the case of `O=C(Nc1ccccc1)N(Cc1ccc(Cl)cc1)C1CCCC1`, the Potency entry in [14], in test [2], in test [4], in test [7], in test [9] and in [13] was “inactive” throughout. Besides, the call in test [15], in test [16] and in [17] was inactive. Moreover, the Potency is 61.1 µM (active) in test [6] and 6.11 µM (active) in test [11].
Regarding `N#CC(CCc1ccc(Cl)cc1)(Cn1cncn1)c1ccccc1` (configuration not stated), the Potency was 30.6 µM (active) in [2]; 54.9 µM (active) in test [4]; 61.1 µM (active) in [6]; 43.3 µM (active) in [8]; 19.3 µM (active) in test [11]. The Potency entry in [9], in [12] and in test [13] was “inactive” each time.
On to `Nc1n[nH]c(N)n1`, for which the Potency entry in test [14], in test [3], in test [4], in test [6], in [7] and in test [8] was “inactive” throughout. For the same compound, the Potency result in [9], in test [11], in test [12] and in test [13] was “inactive” throughout. The call in test [15], in test [16] and in [17] was inactive.
Regarding `N#CC(Cl)(Cl)Cl`, the Potency result in test [2], in test [3], in test [4], in test [6], in [7] and in [8] was “inactive” in each case. In addition, the Potency result in test [9], in test [10], in [11] and in [12] was “inactive” throughout. The compound was classed as inactive in test [5] and in [15].
Take `O=C1OC(CCN2CCCCC2)OC1(c1ccccc1)c1ccccc1` (configuration not stated): the Potency result in [2], in test [4], in test [6], in test [7], in test [9] and in test [10] was “inactive” throughout. Further, the Potency entry in test [11], in test [12] and in [13] was “inactive” throughout. The compound was called inactive in test [5], in [15], in test [16] and in test [17].
